# Only some compounds are listed: those with a hit (about 27% of all), similar ones and a draw of the others.
# CYP2C19 act: activators of human cytochrome P450 2C19 | P33261 | recombinant CYP2C19, luciferin-H EGE luminescence; hits give high values; 0 = fully inhibited enzyme, 1 = untreated enzyme | activation factor at 5 µM | 96,000 tested, under 10 active;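 active = activation factor of at least 2 at 5 µM in the primary screen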;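 note: 0 = wells with 2.5 mM tranylcypromine and 1 = vehicle-only wells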
# CYP2C9 inh: inhibitors of human CYP2C9. P11712. CYP2C9 Supersomes, luciferin-H conversion, luminescence. inhibition, % at 5 µM. 96,000 compounds, 20% hits. AID 777;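 active = blocking of liver enzyme CYP2C9 beyond about 50% at 5 µM, limit read from the data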
# Target sequence (P11712 whole entry, looked up): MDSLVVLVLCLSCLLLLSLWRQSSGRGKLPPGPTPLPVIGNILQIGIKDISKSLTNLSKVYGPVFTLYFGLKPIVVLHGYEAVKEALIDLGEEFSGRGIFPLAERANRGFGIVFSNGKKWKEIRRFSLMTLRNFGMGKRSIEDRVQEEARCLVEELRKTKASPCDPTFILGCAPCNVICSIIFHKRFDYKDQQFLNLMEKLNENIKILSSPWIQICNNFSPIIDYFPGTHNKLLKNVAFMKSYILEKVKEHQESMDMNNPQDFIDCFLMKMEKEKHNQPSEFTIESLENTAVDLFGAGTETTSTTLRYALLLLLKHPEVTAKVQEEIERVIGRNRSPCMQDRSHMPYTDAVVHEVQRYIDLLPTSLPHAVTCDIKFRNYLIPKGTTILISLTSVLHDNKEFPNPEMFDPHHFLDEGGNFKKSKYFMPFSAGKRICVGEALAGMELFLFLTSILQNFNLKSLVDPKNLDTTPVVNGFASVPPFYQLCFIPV
# Cav3 T inh: inhibitors of human Cav3.2 T-type calcium channel; AID 449739; B-score at 10 µM; Cav3.2-expressing cells, Fluo-4 calcium fluorescence FDSS; hits give low values; O95180; 100,000 compounds, 4% hits;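 active = single-dose well whose peak fluorescence ratio is a statistical outlier from its plate by either plate-standardised score or position-corrected B-score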
# CYP2C9 act: CYP2C9 (human) activation; P11712; AID 1024; 96,000 compounds, 1.4% hits; recombinant CYP2C9, luciferin-H conversion, luminescence; hits give high values; factor 1 = untreated enzyme, 0 = blocked; activation factor at 5 µM;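 active = activation factor of 2 or more for CYP2C9 at a 5 µM dose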;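 note: 0 = sulfaphenazole-blocked wells and 1 = vehicle-only wells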
# CYP2C19 inh: blocks human cytochrome P450 2C19; CYP2C19 Supersomes, luciferin-H EGE luminescence, 30 min; 96,000 compounds, 21% hits; inhibition, % at 5 µM; AID 778; P33261;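 active = CYP2C19 inhibition above a set limit at 5 µM in the primary screen, cut at about 50% in these data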;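 note: plate controls were negative control wells for no effect and 2.5 mM tranylcypromine positive control for full effect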
# * marks the source's active call; other numbers are inactive results; x = not tested or not shown.
SMILES,CYP2C19 act,CYP2C9 inh,Cav3 T inh,CYP2C9 act,CYP2C19 inh
Cc1cc2cc(CNC(=O)NC3CCCCC3)ccc2[nH]1,0.2,-76.5,-0.0215,1.8,76.5*
CCNC(=O)c1ccc(-n2nc(C)cc2-c2ccccc2)cc1,0.7,24.6,0.497,0.8,34.9
Nc1cccc(C(=O)Nc2ccccc2Cl)c1,0.9,-9.8,0.35,1.1,5.5
c1cn(CCCNc2ncnc3sc4c(c23)CCC4)cn1,0,96.8*,1.06,0,100.4*
Cc1cccn2c(=O)c3cc(C(=O)NCCCN4CCCC4=O)n(C)c3nc12,0.5,31.7,-2.55,0.7,51.2*
O=C(Nc1nccs1)c1cn(-c2ccccc2)nc1-c1ccccc1,0.8,62.1*,-2.85,0.4,21.4
COCc1nnc(NS(=O)(=O)c2ccc([N+](=O)[O-])cc2)s1,1.2,82.1*,0.459,0.2,-20.3
O=C(Nc1c2c(nn1-c1ccc(F)cc1)CS(=O)(=O)C2)C12CC3CC(CC(C3)C1)C2,0.9,12.6,x,0.9,13.5
O=C(COc1ccc(CO)cc1Cl)Nc1ccc(F)cc1,0.4,49.1,0.0735,0.5,58.5*
CCOC(=O)c1oc2ccccc2c1NC(=O)c1ccccc1OC,1,37.8,-4.69*,0.6,3.5
Cc1c(C(=O)c2ccc(Cl)cc2Cl)cnc2cc3c(cc12)OCO3,x,x,-4.03*,x,x
Cc1ccc(Cl)cc1N1CCN(C(=O)CSc2nnc3n2C(C)(C)Cc2ccccc2-3)CC1,x,x,-5.46*,x,x
COc1ccc(CCNC(=O)C2CC(=O)N(C3CCCCCCC3)C2)cc1OC (stereo unspecified),1,-1.5,0.547,1,3.2
CC1(C)N=C(c2ccc(Cl)cc2Cl)C(=O)N1,0.2,45.9,-1.03,0.5,80.1*
Cc1ccc(N=C2NC(=O)C(CC(=O)O)S2)cc1 (stereo unspecified),1.2,-8.1,0.722,1.1,-15.5
O=C1Nc2ccccc2C(O)(C(=O)NCc2ccco2)N1c1ccc(Cl)c(Cl)c1 (stereo unspecified),0.8,22.2,x,0.8,16.6
COc1ccccc1NS(=O)(=O)c1ccc(OC)c(OC)c1,0,-158.6,1.69,2.6*,99.0*
Cn1c(CNc2nc3ccccc3n2C)nc2ccccc21,0.3,20.6,1.93,0.8,69.7*
Cc1ccc(NC(=O)CN(C)C(=O)CSc2nc3ccccc3o2)cc1,0.8,32.5,x,0.7,21.7
Cc1ncc(S(=O)(=O)c2ccc(Cl)cc2)c(-c2ccccc2)n1,0.6,45.7,-2.3,0.5,37.1
O=C1CCOc2cc(OCc3ccccc3)ccc21,x,x,-0.387,x,x
COc1ccc(CNC(=O)C(=O)NCC2OCCN2S(=O)(=O)c2ccc3c(c2)OCCO3)cc1 (stereo unspecified),x,x,-2.65,x,x
O=C(c1cccc(F)c1)N1CCN(C2CCCCC2)CC1,0.9,-0.1,-2.82,1,12.1
CC(=O)OCCN1C(=O)c2cccnc2C1=O,1.1,-19.9,x,1.2,-14.7
CCOC(=O)c1cc2c(ccn2C)n1CC(=O)N1CCN(c2ccccc2)CC1,0.7,47.2,-0.388,0.5,33.5
SMILES,CYP2C19 act,CYP2C9 inh,Cav3 T inh,CYP2C9 act,CYP2C19 inh
CCCCSCCCNC(=O)CS(=O)Cc1nc(-c2cccc(C)c2)oc1C (stereo unspecified),0.2,78.2*,-2.24,0.2,84.7*
CCOc1ccc(-c2nnc(-c3ccccc3)o2)cc1,x,x,-2.87*,x,x
CCN(Cc1ccccc1)C(c1ccccn1)c1nnnn1C(C)(C)CC (stereo unspecified),0.1,70.9*,-2.89,0.3,86.0*
CN1OC2C(=O)N(c3ccccc3)C(=O)C2C1c1ccc(F)cc1 (stereo unspecified),0.8,-0.6,1.15,1,24.2
CCCCC(c1nnnn1C1CCCC1)N1CCN(C(=O)c2ccco2)CC1 (stereo unspecified),0.3,69.4*,0.268,0.3,73.1*
CN(CC(=O)Nc1cccc2c1CCCC2)S(=O)(=O)c1ccc(Br)cc1,1,-4.2,-1.04,1,3.2
CC(C)NC(=O)CCS(=O)(=O)c1cccc2nonc12,0.8,-39.4,0.499,1.4,15.3
Cc1ccc(CNC(=O)C2CCCN(S(=O)(=O)c3cccnc3)C2)cc1 (stereo unspecified),0.7,46.5,0.637,0.5,28.6
CC/C(=C\C(=O)c1cccnc1)Nc1ccc(C)c(C)c1,0.3,57.6*,-1.23,0.4,71.1*
CCCC1(c2ccccc2)NC(=O)N(CC(=O)c2[nH]c(C)c(C(=O)OCC)c2C)C1=O (stereo unspecified),0.1,97.5*,-5.59*,0,94.5*
C=CCn1c(COC)nnc1SCC(=O)c1ccc(F)cc1,0.6,-17.4,0.852,1.2,35.5
O=C(CSc1nnc(-c2cccnc2)n1-c1ccccc1)Nc1ccc2c(c1)OCO2,1.1,10.9,1.31,0.9,-6.5
CCn1cc(/C=C(/C#N)S(=O)(=O)c2ccccc2)cn1,0.7,-203.9,1.12,3*,31.1
CCSc1nnc(NC(=O)c2csc3c2CCC(C)C3)s1 (stereo unspecified),1.2,81.6*,0.305,0.2,-20.5
CC(C)C(c1nnnn1Cc1ccc(F)cc1)N1CCN(C(=O)c2ccco2)CC1 (stereo unspecified),0.5,62.1*,0.63,0.4,50.3*
O=[N+]([O-])c1ccc(-c2nc3ccc([N+](=O)[O-])cc3[nH]2)cc1,1.1,-3.2,-1.62,1,-9.0
Cc1nc2c(sc3nc4c(cc32)COC(C)(C)C4)c(=O)o1,0.8,71.6*,0.922,0.3,16.4
Cc1oc2c(CN3CCCC3)c(O)ccc2c(=O)c1-c1ccc(Cl)cc1,1,7.1,x,0.9,3.5
Nc1c(N(C(=O)Nc2ccc(Cl)c(Cl)c2)C2CCCC2)c(=O)[nH]c(=O)n1Cc1ccccc1,1.3,-5.0,x,1.1,-25.1
O=C(Nc1nc2n(n1)C(c1ccc(Cl)cc1)CC(c1ccc(Cl)cc1)N2)c1ccco1 (stereo unspecified),0.3,82.1*,-5.3*,0.2,71.1*
Cc1ccc(CNC(=O)C(OC(=O)c2ccco2)C(C)C)cc1 (stereo unspecified),0.1,61.1*,-1.08,0.4,85.7*
Cc1c(NS(=O)(=O)c2ccc3c(c2)OCCO3)cccc1-c1nc2cccnc2s1,0,82.7*,-2.45,0.2,100.4*
Cc1ccc(C)c2[nH]c(=O)c(CN(CCN3CCCC3)C(=O)Nc3cccc(Cl)c3)cc12,0.8,12.2,-7.59*,0.9,19.5
COc1ccc(CNC(=O)C(C)NC(=O)c2cc3ccccc3o2)cc1 (stereo unspecified),0.8,76.0*,-0.546,0.2,22.6
COc1cccc(CNC(=O)CCS(=O)(=O)c2cccc3nonc23)c1,0.6,-18.6,x,1.2,42.4
COc1ccc(NC(=O)NCc2ccncc2)cc1,0.7,60.2*,0.0631,0.4,31.1
